KCNQ2 block: blocks the rat KCNQ2 potassium channel; 310,000 tested, 1.1% active; CHO-K1 KCNQ2, FluxOR thallium flux, 20 min; active compounds read low; B-score at 10 µM; AID 2156; O88943;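 active = fluorescence ratio B-score at most minus 3 library SDs, with starting brightness B-score within 2 library SDs, cut at about -5.5 in these data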
KCNQ2 enhance: enhances the rat KCNQ2 potassium channel; 310,000 tested, 0.54% active; AID 2239; B-score at 10 µM; CHO-K1 KCNQ2, FluxOR thallium flux fluorescence; active compounds read high; O88943;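 active = fluorescence ratio B-score at least 3 SD of library B-scores, with initial fluorescence B-score within 3 of them, cut at about 5.3 in these data; same plate scores as AID 2156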;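 note: B-score of peak minus minimum over baseline fluorescence ratio after K+ and Tl+ stimulus; positive B-score means potentiation of KCNQ2 with more thallium influx and brighter signal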
Kir21 conf inh: confirmation of mouse Kir2.1 potassium channel inhibitors; Tl flux remaining, % of negative control (active compounds read low), % at 10 µM; Kir2.1-expressing cells, FluxOR thallium flux fluorescence; active compounds read low; 2,300 tested, 41% active; shares compounds with KCNQ2 enhance;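 active = Primary-screen hit whose thallium flux fell at least 3 control SD below untreated wells in both duplicates, with normal baseline fluorescence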;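 note: 0% = blank wells without stimulus and 100% = stimulated no-compound controls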
HEK293 Tl flux: parental HEK293 activity in Kir2.1 inhibitor counter-screen | shares compounds with KCNQ2 enhance | AID 2105 | parental HEK293 cells, FluxOR thallium flux fluorescence; 0% = unstimulated blank wells | FluxOR signal as % of negative control (100 = no effect), % at 10 µM | 2,300 tested, 19% active;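 active = dye signal at least 3 control SD above or below untreated wells in both duplicates, raw fluorescence within 3, either direction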;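 note: percent is based on the flux ratio of peak minus minimum fluorescence over baseline F0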
CHO-K1 ctr: alters thallium flux in parental CHO-K1 cells, KCNQ2 counter-screen. shares compounds with KCNQ2 enhance. FluxOR thallium flux fluorescence; zero = vehicle mean+3SD, 100% = vehicle-minus-blank window. activity increase over 3SD of controls, % at 10 µM. 1,200 tested, 43% active;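 active = signal rise of at least 3 SD above the untreated control mean, in both duplicate wells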;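 note: counter screen of KCNQ2 potentiator hits so any rise reflects channel-independent effects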
KCNQ1 sel pot: selectivity of KCNQ2 potentiators: effect on human KCNQ1; shares compounds with KCNQ2 enhance; activation over 3SD threshold, % at 10 µM; AID 2283; CHO KCNQ1 stable, FluxOR thallium flux fluorescence; beyond 3SD, as % of vehicle-control signal; 1,200 tested, 28% active;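 active = fluorescence ratio rise of at least 3 SD of vehicle wells above their mean, in both replicate wells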;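 note: 0% = vehicle mean plus 3 SD and 100% = vehicle minus unstimulated blank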
Target sequence (P51787 whole entry, looked up): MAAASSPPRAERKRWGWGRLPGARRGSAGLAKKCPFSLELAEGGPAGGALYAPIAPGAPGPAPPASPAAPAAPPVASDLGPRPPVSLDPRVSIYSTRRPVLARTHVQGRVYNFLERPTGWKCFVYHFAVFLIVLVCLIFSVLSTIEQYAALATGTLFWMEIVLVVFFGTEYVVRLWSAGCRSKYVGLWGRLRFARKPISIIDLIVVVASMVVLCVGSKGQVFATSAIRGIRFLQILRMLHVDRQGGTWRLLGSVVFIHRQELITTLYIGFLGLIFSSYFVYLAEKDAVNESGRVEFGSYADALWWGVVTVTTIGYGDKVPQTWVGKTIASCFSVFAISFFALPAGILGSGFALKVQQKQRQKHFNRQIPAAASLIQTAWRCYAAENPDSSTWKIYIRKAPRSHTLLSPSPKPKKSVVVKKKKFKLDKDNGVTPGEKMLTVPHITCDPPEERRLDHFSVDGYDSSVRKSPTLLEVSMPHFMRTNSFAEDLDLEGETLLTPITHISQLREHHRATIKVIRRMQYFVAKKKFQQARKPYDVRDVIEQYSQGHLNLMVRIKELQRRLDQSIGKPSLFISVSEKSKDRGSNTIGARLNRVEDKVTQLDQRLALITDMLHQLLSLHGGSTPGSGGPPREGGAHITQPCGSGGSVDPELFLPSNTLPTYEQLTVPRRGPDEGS
KCNQ2 pot conf: rat KCNQ2 channel potentiator confirmation. shares compounds with KCNQ2 enhance. potentiation, less the hit threshold, % at 10 µM. AID 2287. CHO-KCNQ2 cells, FluxOR thallium flux fluorescence. 1,200 tested, 68% active;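 active = fluorescence ratio rising 3 SD or more over the vehicle control mean in both replicates, plus primary screen hit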;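 note: peak minus minimum thallium fluorescence divided by baseline after K/Tl stimulus; 0% = vehicle mean plus 3 SD and 100% = vehicle minus unstimulated blank difference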
Kir21 spec: selectivity of KCNQ2 potentiators: effect on mouse Kir2.1 | shares compounds with KCNQ2 enhance | HEK293 Kir2.1, FluxOR thallium flux fluorescence | activity over 3SD threshold, % at 10 µM | 1,200 tested, 2% active | AID 2345;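 active = fluorescence ratio rise of at least 3 SD above the vehicle-control mean, seen in both replicates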;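 note: 0% = vehicle mean plus 3 SD and 100% = vehicle minus no-stimulus blank window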
KCNQ2 W236L pot: potentiates the retigabine-insensitive rat KCNQ2 W236L mutant channel. shares compounds with KCNQ2 enhance. CHO KCNQ2-W236L, automated patch clamp current. current increase over 3SD of negative controls (%), active compounds read high, % at 25 µM. 940 tested, 10% active;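 active = current increase at least 3 SD of the untreated controls above them in both duplicate recordings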
* = called active by the depositor; i = inactive; x = not tested or not shown. Sampled rows, rich in hits. Any-hit rate of the full collection: about 1.6%.

SMILES	KCNQ2 block	KCNQ2 enhance	Kir21 conf inh	HEK293 Tl flux	others
CC1Cc2ccccc2N1C(=S)NC(=O)C1(C)CC1(Cl)Cl (stereo not drawn)	i	7.2*	i	272.0%*	CHO-K1 ctr=-4.6;KCNQ1 sel pot=-9.2;KCNQ2 pot conf=26.2*;Kir21 spec=-14.4;KCNQ2 W236L pot=i
COc1ccccc1CNC(=O)CN(C)S(=O)(=O)c1ccc(Br)s1	i	0.38	x	x
CSCCC(NC(=O)c1ccccc1Cl)C(=O)Nc1cccc(S(=O)(=O)N2CCCC2)c1 (stereo not drawn)	i	x	x	x
CCC1(c2ccccc2)NC(=S)N(c2ccc(C)c(C)c2)N1 (stereo not drawn)	i	12.9*	i	435.0%*	CHO-K1 ctr=-5.3;KCNQ1 sel pot=-18.5;KCNQ2 pot conf=55.2*;Kir21 spec=-19.1;KCNQ2 W236L pot=i
Cc1ccc(CNCc2ccccc2Cl)cc1	i	x	x	x
Cc1ccc(/C=C/C(=O)OCc2nc(N)nc(Nc3ccccc3C)n2)o1	i	6.9*	i	i	CHO-K1 ctr=144.2*;KCNQ1 sel pot=-6.3;KCNQ2 pot conf=2.1*;Kir21 spec=-46.1;KCNQ2 W236L pot=i
CN(Cc1ccccc1)C(=S)NC(=O)c1cccs1	i	2.16	x	x
CCc1ccc2[nH]c(=O)c(C(c3nnnn3Cc3ccc(OC)cc3)N3CCOCC3)cc2c1 (stereo not drawn)	i	x	x	x
O=Nc1c(O)n(Cc2ccc(Cl)cc2)c2ccccc12	i	x	x	x
Oc1ccccc1Nc1nc(NCc2ccco2)c2ccccc2n1	i	x	x	x
Cc1ccc2c(c1)N(C(=O)CCC(=O)Nc1ccccc1Br)CC(C)O2 (stereo not drawn)	i	x	x	x
Cc1ccccc1NC(=O)c1ccc(Cn2cc([N+](=O)[O-])cn2)o1	i	0.72	x	x
OC1(c2ccc(Cl)cc2)CCN(Cc2c[nH]c3ccccc23)CC1	i	0.38	33.5%*	i
COc1ccc(C2c3ccc4ccccc4c3Oc3ncn(CCCN(C)C)c(=N)c32)cc1 (stereo not drawn)	-6.14*	-6.14	36.5%*	i
CCOc1ccc(NC(=O)CSc2nnc(CNC(=O)c3cccs3)o2)cc1	i	0.86	x	x
COc1cccc(NC(=O)CN2C(=O)COc3ccc(S(=O)(=O)N4CCC(C)CC4)cc32)c1	i	1.11	x	x
O=S1(=O)CCC(N=Cc2cc(Br)ccc2O)C1 (stereo not drawn)	i	6.37*	i	i	CHO-K1 ctr=21.1*;KCNQ1 sel pot=-19.1;KCNQ2 pot conf=21.9*;Kir21 spec=-14.8;KCNQ2 W236L pot=i
O=C(Nc1ccccc1)c1cc(S(=O)(=O)N2CCSCC2)ccc1Cl	i	x	x	x
CCNC(=O)/C(=C\c1ccc2c(c1)OCO2)NC(=O)c1ccc(Br)cc1	i	x	x	x
COc1ccc(CCNC(=O)CSc2nc(-c3ccco3)cc(C(F)(F)F)n2)cc1OC	i	0.16	x	x
c1cc2ccc3ccc(CN4CCOCC4)c4ccc(c1)c2c34	i	0.02	x	x
CCOc1ccc(S(=O)(=O)NC2CCCC2)cc1	i	x	x	x
COC(=O)NNC(=O)C(C)Oc1ccc(Cl)cc1Cl (stereo not drawn)	i	x	x	x
CNCCCCOc1ccccc1Cc1ccccc1	i	x	28.5%*	i
CC1CCCC(NC(=O)COC(=O)/C=C/c2ccc(S(=O)(=O)N3CCOCC3)cc2)C1C (stereo not drawn)	i	x	x	x
SMILES	KCNQ2 block	KCNQ2 enhance	Kir21 conf inh	HEK293 Tl flux	others
Cc1ccc(NC(=O)CSC(N)=O)cc1Cl	i	5.29	i	i	CHO-K1 ctr=-23.5;KCNQ1 sel pot=-21.8;KCNQ2 pot conf=3.0*;Kir21 spec=-41.8;KCNQ2 W236L pot=i
Cc1cc(C(=O)Nc2cccc3ccccc23)c(C)o1	i	1.67	x	x
CC(C)n1nnnc1SCC(=O)Nc1cccc(F)c1	i	x	x	x
COc1ccccc1C(=O)N/C(=C\c1ccc(Br)cc1)C(=O)NCCO	i	x	x	x
O=C(O)/C=C/C(=O)N1CCN(c2cccc(Cl)c2)CC1	i	0.11	i	i
COC(=O)C1=C[C@@H](C(=O)OC)[C@@H]2C3=C(C(=O)C2(C)C)[C@H](C)n2c(=O)n(-c4ccccc4)c(=O)n2[C@@H]3C1	i	0.03	x	x
N#Cc1c(C(F)(F)F)cc(-c2ccccc2)nc1SCc1nc(N)nc(N2CCOCC2)n1	i	10.2*	i	i	CHO-K1 ctr=-18.6;KCNQ1 sel pot=-21.9;KCNQ2 pot conf=17.1*;Kir21 spec=-16.9;KCNQ2 W236L pot=i
Cc1occc1C(=O)NCCCCNC(=O)c1ccoc1C	i	0.46	x	x
COc1ccc(CN(C(C)=O)c2cccc(C)c2C)cc1	i	x	x	x
Cc1ccc(CNC(=O)c2nccnc2C(=O)O)cc1	i	1.23	x	x
O=C(Nc1nnc(-c2ccc3c(c2)CCCC3)o1)c1ccc(Cl)cc1Cl	i	8.92*	i	255.0%*	CHO-K1 ctr=-12.0;KCNQ1 sel pot=69.1*;KCNQ2 pot conf=15.3*;Kir21 spec=-30.6;KCNQ2 W236L pot=i
COc1ccc(CNC(=O)c2csc(Cc3ccc(OC)cc3)n2)cc1	i	x	52.0%*	i
CCOc1ccc(CCNC(=O)C2CSC3(C)CCC(=O)N23)cc1OCC (stereo not drawn)	i	x	x	x
Cc1ccc(N(CC2CO2)S(=O)(=O)c2ccc(C)cc2)cc1 (stereo not drawn)	i	x	x	x
CC(=O)NCC(=O)OCC(=O)c1ccc(C)c(C)c1	i	x	x	x
CC(=O)Cn1nnc2sc3c(c2c1=O)CCC(C(C)(C)C)C3 (stereo not drawn)	i	x	x	x
Cc1cc(C)c(C#N)c(SCC(=O)CC(=O)OC(C)C)n1	i	x	x	x
Cc1cccc(Nc2nc(NCc3ccco3)c3ccccc3n2)c1	i	x	62.5%*	i
C[C@]12CCC3c4ccc(OCC(=O)O)cc4CCC3C1CCC2=O (stereo partly drawn)	i	x	x	x
CC(NCCCOc1cccc2ccccc12)c1ccccc1 (stereo not drawn)	i	x	14.0%*	i
CC(C(=O)N1CCCCC1)n1ncn2cccc2c1=O (stereo not drawn)	i	0.51	x	x
COc1ccc(NC(=O)CNC(=O)C23CC4CC(CC(C4)C2)C3)c(OC)c1	i	x	x	x
Cc1ccc(C(=O)NCc2ccncc2)cc1S(=O)(=O)Nc1cccc(C)c1C	i	x	x	x
Cc1cc(CN(C)Cc2cn(C)nc2-c2ccc(Oc3ccccc3)cc2)on1	i	x	x	x
Cc1cc(C)c(S(=O)(=O)NCc2ccccn2)cc1C	i	x	x	x
CC1CCN(c2cc(C#N)c(C#N)cc2[N+](=O)[O-])CC1	i	0.25	x	x
O=C(NCCCC(=O)N1CCCCC1)c1ccc(Cl)cc1	i	1.16	x	x
OCCCn1c(C2CCCN2c2nc(-c3ccc(Cl)cc3)cs2)nc2cc(Cl)c(N3CCCCC3)cc21 (stereo not drawn)	i	8.14*	i	i	CHO-K1 ctr=13.4*;KCNQ1 sel pot=-21.1;KCNQ2 pot conf=8.9*;Kir21 spec=-26.3;KCNQ2 W236L pot=i
